# High-throughput results from PubChem.
# S16 viability = S16 Schwann cell cytotoxicity; S16 Pmp22-F2sN Schwann cells viability, CellTiter-Glo, 24 h; Potency, µM (doses to about 57.5 µM), inactives show at the highest dose activity change, negative = cytotoxicity, most hits filed as cytotoxic; actives 0.48% (n = 43,000); AID 1508642; further: potency means the concentration at half of the fitted maximal effect; on the % scale 0 is the no-effect control and ±100 the full control effect; nearly all actives have a fitted effect of over 65% in size
#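 Used to flag compounds lowering reporter output through toxicity, this quantitative HTS measures ATP-based CellTiter-Glo luminescence in S16 Pmp22-F2sN Schwann cells after 24 h compound exposure at 37C.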
# HTT-AS act = HTT-AS promoter activation | HEK293 HTT-AS promoter firefly luciferase reporter, 24 h; response scale: percent change from vehicle, -100% = no light | actives 0.24% (n = 48,000) | Potency, µM (top dose mostly 57.5 µM), for inactives: at the highest dose activity change, positive = activation, most hits filed as activators; further: potency means the concentration at half of the fitted maximal effect; nearly all actives have a fitted effect of over 55% in size
#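 Firefly luciferase signal from promoter-reporter HEK293 cells was scaled between vehicle (0%) and zero RLU (-100%). Compounds were tested at final concentrations of up to 57.5 uM over 24 h at 37 degrees C. PTC124 at 50 uM final served as control inhibitor.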
# OvCa metastasis = blocks SKOV3ip1 adhesion and invasion in omental model; SKOV3ip1-GFP adhesion/invasion on 3D omental model, fluorescence; Potency, µM (highest dose often 45.8 µM), for inactives: top-dose activity change, negative = inhibition, usual class: inhibitors; actives 0.1% (n = 46,000); AID 1963576;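 further: potency means the concentration at half of the fitted maximal effect; plate controls were DMSO wells for no effect and tomatine positive control wells for full effect; nearly all actives have a fitted effect of over 65% in size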
#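 A 3D layer of primary human omental fibroblasts, mesothelial cells, fibronectin and collagen I, grown 48 hr, received SKOV3ip1-GFP cells in serum-free medium plus compounds at 0.36-46 umol/L. After 2 hr RT and 16 hr 37 C, fixed adherent GFP cells were counted; normalized to DMSO and tomatine.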
# PMP22 txn = modulates PMP22 transcription in S16 Schwann cells; Potency, µM (series often up to 57.5 µM), for inactives: top-dose activity change, negative = inhibition, actives largely listed as inhibitors; S16 Pmp22-F2sN Schwann cells, FLuc/NLuc coincidence luminescence, 24 h; AID 1508649; actives 2% (n = 43,000); active means clear falling dose curves in both reporters; inconclusive means both reporters move, but less clearly or upward; inactive means either reporter flat; the % is the NLuc reporter signal; further: potency means the concentration at half of the fitted maximal effect; on the % scale 0 is the no-effect control and ±100 the full control effect
#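 qHTS, 1536-well. Cells seeded, compounds added by pin tool, 24 h 37C. Nano-Glo reagent 1 (lysis/FLuc), 10 min RT, read; Stop&Glo, 10 min RT, read NLuc.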
# HTT prom inh = inhibits huntingtin promoter activity | HEK293 HTT promoter firefly luciferase reporter, 24 h | actives 0.93% (n = 48,000) | AID 1508623 | Potency, µM (series often up to 57.5 µM), for the others: top-dose activity change, negative = inhibition, most hits filed as inhibitors; further: potency means the concentration at half of the fitted maximal effect; nearly all actives have a fitted effect of over 50% in size
#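 HEK293 Fluc reporter, 2,500 cells/well, 24 h pre-culture; cpds up to 57.5 uM final, 24 h 37 degrees C; Dual-Glo, 10 min RT; normalized vehicle = 0%, zero RLU = -100%.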
# mTORC1 inh = inhibitors of mTORC1 signaling in Tsc2-/- p53-/- MEF cells | Tsc2-/- p53-/- MEF, phospho-rpS6 immunofluorescence/PI, 24 h | Potency, µM (highest dose often 38.3 µM), for the others: at the highest dose activity change, negative = inhibition, actives largely listed as inhibitors | actives 0.78% (n = 44,000);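 further: potency means the concentration at half of the fitted maximal effect; plate controls were DMSO for no effect and rapamycin for full effect; nearly all actives have a fitted effect of over 50% in size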
#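 Cell-based qHTS: Tsc2-/- p53-/- MEF, 24 h cpd, 37 °C; fix/perm, anti-phospho-S6 Alexa-488 + PI; Acumen 488 nm scan; pS6/PI ratio, % positive cells; rapamycin 7.5 nM = inhibition ref; PI count = viability.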
# NLuc saturating = NanoLuc enzyme inhibition artifact for PMP22 screen; shares compounds with PMP22 txn; AID 1508638; Potency, µM (highest dose often 57.5 µM), for inactives: top-dose activity change, negative = inhibition, hits mostly inhibitors; actives 4% (n = 690); Secreted NLuc enzyme (filtered S16 cell medium), Nano-Glo luminescence; further: potency means the concentration at half of the fitted maximal effect; on the % scale 0 is the no-effect control and ±100 the full control effect
# NLuc Km counter = counter-screen for PMP22 expression modulators: NanoLuc inhibition at Km; Potency, µM (titrated, usually from 57.5 µM), without a hit: top-dose activity change, negative = inhibition, hits mostly inhibitors; secreted NLuc enzyme, coelenterazine luminescence, Km conditions; shares compounds with PMP22 txn; actives 5% (n = 690); further: potency means the concentration at half of the fitted maximal effect; on the % scale 0 is the no-effect control and ±100 the full control effect
# FLuc counter = counter-screen for PMP22 expression modulators: firefly luciferase inhibition; purified P. pyralis FLuc, luminescence, 10 min; shares compounds with PMP22 txn; Potency, µM (highest dose often 57.5 µM), without a hit: at the top dose activity, negative = inhibition, actives largely listed as inhibitors; 690 tested, under 10 active; further: % of control where 0% means no effect
# Target sequence (P08659 whole entry, looked up): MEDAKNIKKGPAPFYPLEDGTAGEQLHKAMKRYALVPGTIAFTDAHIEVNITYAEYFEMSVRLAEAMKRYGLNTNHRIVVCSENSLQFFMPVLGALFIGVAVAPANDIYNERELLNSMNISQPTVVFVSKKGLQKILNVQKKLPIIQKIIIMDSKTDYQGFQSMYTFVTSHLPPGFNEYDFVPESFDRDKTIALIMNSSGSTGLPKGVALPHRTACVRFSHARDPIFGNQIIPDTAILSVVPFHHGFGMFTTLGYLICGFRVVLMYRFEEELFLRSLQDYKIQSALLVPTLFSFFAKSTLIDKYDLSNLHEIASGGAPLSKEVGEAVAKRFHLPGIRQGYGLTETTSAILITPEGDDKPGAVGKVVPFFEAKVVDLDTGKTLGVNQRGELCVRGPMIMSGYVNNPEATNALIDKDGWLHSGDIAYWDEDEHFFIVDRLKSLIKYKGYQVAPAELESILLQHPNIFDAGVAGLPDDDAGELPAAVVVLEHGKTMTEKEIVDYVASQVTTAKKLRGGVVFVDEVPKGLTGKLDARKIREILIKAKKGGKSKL
# S16 viab conf = confirmation of cytotoxicity in S16 Pmp22-F2sN Schwann cells (luciferase reporters placed in the Pmp22 gene). shares compounds with PMP22 txn. S16 Schwann cells viability, CellTiter-Glo ATP luminescence, 24 h. Potency, µM (series often up to 57.5 µM), inactives show at the highest dose activity change, negative = viability loss, usual class: cytotoxic. actives 7% (n = 690). AID 1508641; further: potency means the concentration at half of the fitted maximal effect; on the % scale 0 is the no-effect control and ±100 the full control effect
# PMP22 txn conf = PMP22 transcription modulation, confirmatory | S16 Schwann cells Pmp22-F2sN, dual luciferase, 24 h | shares compounds with PMP22 txn | AID 1508646 | actives 22% (n = 690) | Potency, µM (top dose mostly 57.5 µM), for inactives: top-dose activity change, negative = inhibition, hits mostly inhibitors; active means clear falling dose curves in both reporters; inconclusive means both reporters move, but less clearly or upward; inactive means either reporter flat; the % is the FLuc reporter signal; further: potency means the concentration at half of the fitted maximal effect
# PMP22 HiBiT cnf = rat PMP22 protein level modulation, confirmatory; Potency, µM (highest dose often 27.9 µM), without a hit: at the highest dose activity change, negative = inhibition, hits mostly inhibitors; S16 Schwann cells Pmp22-HiBiT, luminescence, 48 h; shares compounds with PMP22 txn; 95 tested, under 10 active
# Active calls of the source: *; i = inactive; ? = inconclusive; / = no result given; [ ] = remark or other dose. Shown are actives, neighbours in structure and some others; about 3.6% of the full set was active somewhere. Unless noted, the call rests on the fitted dose curve; in most records, active means well fitted curve in the direction sought with a large enough effect; inconclusive means small, poorly fitted or top-dose-only effect, or another doubt; inactive means no such curve, though single readings can be large; an effect the other way counts as inactive or inconclusive.
SMILES,S16 viability,HTT-AS act,OvCa metastasis,PMP22 txn,HTT prom inh,mTORC1 inh,NLuc saturating,NLuc Km counter,FLuc counter,S16 viab conf,PMP22 txn conf,others
CCOc1ccc(CCNC(=O)c2c(C)oc3ncn(CC(C)C)c(=O)c23)cc1,2%,-10%,11%,20µM*,1%,5%,?,2%,?,2%,-32%,
CCOC(=O)C1CCN(c2nc(-c3ccc(Br)cc3)nc3ccccc23)CC1,?,-37%,i,15µM*,?,-1%,-4%,-3%,5%,-4%,-9%,
CCOc1ccc(NC(=O)NC(C)c2c(-n3cccc3)sc3c2CCN(CC)C3)cc1 (configuration not stated),-19%,1%,i,15µM*,-16%,-9%,?,-20%,4%,-20%,-28%,
CC(C)c1ccc(NC(=O)N2CCN(c3ccc(Cl)c(Cl)c3)CC2)cc1,-16%,-42%,-23%,11µM*,32µM*,-18%,?,?,-18%,-14%,?,
CC(=O)Nc1ccc([C@H](C)C(=O)Nc2ncc(C(C)C)s2)cc1,/,-19%,-1%,/,?,/,/,/,/,/,/,
COc1cccc(NC(=O)CCCn2c(=O)c3cccn3c3cccnc32)c1,0%,-13%,i,?,18%,3%,?,?,0%,4%,?,
O=C(CSc1nccn1Cc1ccco1)Nc1ccc(F)cc1,15%,34%,-22%,12%,-4%,-6%,/,/,/,/,/,
NC(=O)c1cccc2[nH]c(-c3ccc([C@H]4CCCN4)cc3F)nc12,/,?,36%,/,7%,/,/,/,/,/,/,
Cc1cccc(CNC(=O)c2cnc3sc(N4CCCCCC4)nn3c2=O)c1,4%,-11%,i,?,-5%,-3%,-1%,4%,3%,23%,-5%,
COC(=O)c1c(-c2ccc(Cl)cc2)noc1N1CCN(c2ccc(F)cc2)CC1,8%,-11%,-5%,3.8µM*,6%,0%,-1%,1%,-1%,?,13µM*,PMP22 HiBiT cnf=76%
Cc1ccc(S(=O)(=O)C(CNC(=O)c2ccc(F)c(F)c2)c2ccco2)cc1 (configuration not stated),?,-15%,9%,5%,-26%,-12%,/,/,/,/,/,
CCOc1ccc(-n2nc3ccc(NC(=O)Cc4ccccc4)cc3n2)cc1,?,-94%,?,5µM*,?,2%,-5%,1%,?,3%,-2%,
CCOc1ccc(S(=O)(=O)NCC(c2ccco2)S(=O)(=O)c2cccs2)cc1 (configuration not stated),?,-10%,-1%,?,?,1%,/,/,/,/,/,
Cc1cccc(NC(=O)c2sc3nc4c(cc3c2N)CCCCCC4)c1C,17%,-28%,-10%,?,?,?,-7%,-2%,-7%,0%,-40%,
COCCCNC(=O)c1ccc(-n2c(-c3ccccc3)cc3c2CCC(C)C3)cc1 (configuration not stated),8%,-42%,-21%,18µM*,?,8%,-19%,-2%,-12%,?,2.7µM*,PMP22 HiBiT cnf=10%
CCc1nnc(SCC(=O)N(C)c2ccccc2)c2cc3sccc3n12,?,-27%,-8%,13µM*,2%,1%,?,?,-12%,-13%,?,
